# An excerpt weighted towards active compounds, which were near 0.72% of everything screened.
# MRP reversal: reversal of MRP1-mediated doxorubicin resistance, primary screen, H69AR cells, doxorubicin co-treatment | H69AR cells + 2 uM doxorubicin, CellTiter-Glo, 72 h | differential viability (reversal), % at 10 µM | 0.04% of 85,000 active | AID 602, 2007;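 active means viability drop by adding the cancer drug above about 55%, with treated viability meeting a 40% cutoff, limit read from the data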;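 further: viability without doxorubicin minus viability with 2 µM doxorubicin for each compound; larger differential means the compound sensitizes cells more to doxorubicin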
# Phagocytosis inh: inhibitors of macrophage phagocytosis, primary screen, imaging, J774A.1 cells, IgG beads. 0.07% of 110,000 active. inhibition, % at 5 µM. J774A.1 macrophage IgG-bead phagocytosis;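 active means inhibition above the mean of the plate negative controls plus 5 SD, cut at about 13% in these data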;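 further: phagocytic index as fraction of beads internalized from green versus red external bead signal; plate controls were DMSO negative control for no effect and cytochalasin-D positive control for full effect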
# MRP1 act: H69AR viability gain despite doxorubicin, primary screen, MRP-1 activator project, H69AR cells, CellTiter-Glo; viability rescue; viability increase, % at 10 µM; 0.61% of 140,000 active;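 active means viability gain under doxorubicin at or above a set limit, the compound median plus 3 SD, cut at about 4.7% in these data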;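 further: MRP-1 overexpressing cells given doxorubicin 25 µM after compound pretreatment; 18-22 h compound pretreatment then 72 h with doxorubicin before readout; 0% = doxorubicin-only wells and 100% = vehicle-treated cells without doxorubicin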
# * marks the source's active call; other numbers are inactive results; . = no result given; [ ] = another dose, or the depositor's remark.
SMILES,MRP reversal,Phagocytosis inh,MRP1 act
Cc1cccc(-c2cc3nc(C)cc(NCCCN(C)C)n3n2)c1,9.1,-1.4,-3.8
N#CCSc1nc2cc(C(=O)N3CCCC3)ccc2c(=O)n1Cc1ccccc1,.,.,-1.1
N#C/C(=N\Nc1ccc(F)cc1)C(=N)N1CCCCC1,12.5,.,1.8
O=C(NCC1(c2ccccc2)CCCC1)c1ccc(Br)o1,.,-5.0,3.4
Cc1cccc(-c2cc3nc(C)cc(N4CC(C)CC(C)C4)n3n2)c1 (configuration not stated),7.5,.,5.1*
CCOc1cc(/C=N/NC(=O)CSc2nncn2C)ccc1OCc1cccc(C)c1,.,.,-1.2
Cc1nc(=O)c(-c2ccccc2)c(C)n1-c1ccc(C(=O)O)cc1,-4.5,-0.3,9.1*
C=CCOC(=O)C(C#N)c1nc2ccccc2nc1N1CCN(c2ccccc2OCC)CC1 (configuration not stated),5.1,-7.2,5.2*
O=C(COc1ccc(Cl)cc1)NCc1nnc2c3ccccc3c(-c3ccccc3)nn12,.,-7.1,5.0*
CC(=O)OC[C@H]1O[C@@H](O/N=C/C[C@@H]2C=C[C@H](OC(C)=O)[C@@H](COC(C)=O)O2)[C@H](OC(C)=O)[C@@H](OC(C)=O)[C@@H]1OC(C)=O,.,.,-3.4
Clc1ccc(OCc2nnnn2-c2ccccc2)cc1,.,-6.4,7.3*
CCOc1ccccc1CNC(=O)c1cc2oc3ccccc3c2n1CC,11.9,185.6*,7.6*
COc1cc(/C=C/C(=O)OCC(=O)NC(=O)NC23CC4CC(CC(C4)C2)C3)ccc1OCC#N,.,.,-0.3
CC(=O)NS(=O)(=O)c1ccc(NC(=O)CN2C(=O)C3C4C=CC(C4)C3C2=O)cc1 (configuration not stated),.,.,-2.6
COc1ccc(CC(=O)NCc2nnc(SCc3ccc(C)cc3)n2C)cc1,.,5.1,-0.9
O=C(Nc1ncc(Cc2ccc(C(F)(F)F)cc2)s1)c1ccc(-c2cccc([N+](=O)[O-])c2)o1,.,-9.2,5.0*
O=C1N/C(=N/c2ccccn2)SC1Cc1ccccc1 (configuration not stated),1.8,2.1,2.2
CCCCNC(=O)CCn1c(=O)c2ccccc2n(Cc2ccc(F)cc2)c1=O,.,-8.2,-4.4
CCOC(=O)CCC(=O)Nc1cccc([N+](=O)[O-])c1,.,-3.0,-1.7
CC(C)NC(=S)N(C)C1(c2ccccc2Cl)CCCCC1=O (configuration not stated),.,-8.6,-0.9
CCCN1C(=O)SC(CC(=O)Nc2ccccc2C)C1=O (configuration not stated),-62.6,.,1.4
C=CCn1c(COc2cccc(C)c2)nnc1SCC(=O)c1c[nH]c2c(CC)cccc12,.,-4.9,1.0
COc1cc(/C=C2\SC(=Nc3ccc(N4CCOCC4)cc3)N(C)C2=O)ccc1OC(C)C(=O)O (configuration not stated),.,-5.8,0.1
COCc1cc(=O)n2[nH]c(-c3ccsc3-n3c(C)ccc3C)cc2n1,10.6,.,-1.9
N#Cc1nc(COc2ccccc2F)oc1NCCc1ccccc1,-1.7,-1.3,0.2
SMILES,MRP reversal,Phagocytosis inh,MRP1 act
COc1ccc(N2C(=O)CCC(C(=O)O)C2c2ccc(OC)c(OC)c2)cc1 (configuration not stated),.,-0.8,-1.7
CN(CC(=O)O)S(=O)(=O)c1cc(Cl)ccc1Cl,7.3,0.1,0.1
CCc1nnc(NC(=O)CCC(=O)N2CCN(Cc3ccc(Cl)cc3)CC2)s1,-10.0,0.1,6.3*
O=C(Nc1ncc(Cc2cccc(Cl)c2)s1)c1ccc([N+](=O)[O-])cc1,.,.,0.1
Cc1ccc(N/C(C(Cl)=C(Cl)Cl)=C(/Cl)[N+](=O)[O-])c(C)c1,.,2.0,-2.5
Cc1nnc2sc(-c3ccncc3)nn12,24.8,0.0,17.0*
CC1CCN(C(=O)CCc2ccc(S(=O)(=O)NC(C)(C)C)cc2)CC1,7.4,-0.6,-2.3
COc1ccc(N2C(=O)CCC(C(=O)NCCN3CCOCC3)C2c2ccc(OC)c(OC)c2)cc1 (configuration not stated),20.0,43.8*,1.3
O=C(Nc1ccc(Cl)cc1)OCCn1nnnc1C(c1ccccc1Cl)N1CCOCC1 (configuration not stated),-6.8,.,-3.6
Cc1cc(C(=O)N/N=C/c2cc(Br)ccc2OC(=O)c2ccccc2)n[nH]1,.,-0.4,9.4*
COc1cc(/C=N/Nc2ccc(Cl)cc2)ccc1OC(=O)c1cccs1,.,-7.5,-2.1
CCN1C(=O)/C(=C/C=C2/Sc3ccc4ccccc4c3N2CCO)SC1=S,.,122.8*[fluoresces],-3.6
CCCCC(=O)Nc1cccc(NC(=O)c2ccccc2Br)c1,.,-1.3,-1.2
COc1ccc(Cl)cc1NC(=O)C(C)Sc1nncn1C (configuration not stated),11.2,2.6,-3.0
Cc1cc2cc(CN(Cc3cccs3)S(=O)(=O)c3ccc4c(c3)OCCO4)c(=O)[nH]c2cc1C,.,2.5,-0.7
CCC(Sc1ccccn1)C(=O)Nc1nnc(C)s1 (configuration not stated),-5.4,10.5,4.5
COP(=O)(OC)c1nc(-c2ccccc2)oc1NCc1ccccc1,.,-3.3,-2.2
COc1ccc(-c2nc3ccccc3c(=O)n2NC(=S)N(C)C)cc1,.,-10.1,-2.8
CCCCn1nnc(NC(=S)NC(=O)c2cccs2)n1,.,-9.1,8.8*
N#C/C(=N/Nc1ccccc1F)C(=N)N1CCOCC1,.,.,8.1*
Cc1ccc(NC(=O)C(=O)c2c(-c3ccccc3)cc3ccccn23)cc1S(=O)(=O)N1CCOCC1,13.3,.,4.8*
Cc1nn(Cc2ccccc2)c(C)c1NC(=O)c1cccs1,.,-3.7,0.2
O=C(Nc1ncc(Cc2ccccc2Cl)s1)c1ccc(-c2cccc([N+](=O)[O-])c2)o1,.,-1.9,5.2*
COc1ccc(S(=O)(=O)Nc2ccc(N(C)C(C)=O)cc2)cc1,12.9,192.0*,-0.8
CNc1oc(-c2ccccc2Cl)nc1P(=O)(c1ccccc1)c1ccccc1,.,-5.3,4.7*
SMILES,MRP reversal,Phagocytosis inh,MRP1 act
O=C1NC(=Nc2ccccc2)SC1Cc1cccc(Cl)c1Cl (configuration not stated),.,-2.2,5.7*
CC(C)Cn1c2c(c(O)c(C(=O)Nc3ncccc3O)c1=O)CCCC2,-13.6,-0.3,0.6
C/C(=N\NC(=O)c1ccc(=O)[nH]n1)c1cccnc1,.,-2.6,-0.2
CN1CCN(c2nc3c(c(=O)n(C)c(=O)n3C)n2Cc2cccc3ccccc23)CC1,11.7,0.1,-1.4
Cc1cc(C)cc(OCC(=O)NCc2nc(-c3ccccc3)no2)c1,-26.4,23.0*,-3.1
CSc1nc2sc3c(c2c(=O)[nH]1)CCC(C)C3 (configuration not stated),11.0,0.5,-1.2
COC(=O)c1ccc(NC(=O)C(=O)N2CCN(C(=S)Nc3cccc(OC)c3)CC2)cc1,.,-11.7,6.2*
CCOC(=O)C1=C(c2cccc(Oc3ccccc3)c2)NC(=S)NC1C (configuration not stated),.,.,-2.0
O=C(c1cccn2c(=O)c3cc(Cl)ccc3nc12)N1CCOCC1,7.6,-4.2,2.7
COc1ccc(C(C)(C)C)cc1NC(=O)COC(=O)c1ncc(Cl)c(Cl)c1Cl,.,-8.9,0.0
Cc1nn(C)c(C)c1NC(=O)CSc1nc(C2CC2)nc2c1cnn2-c1ccccc1,77.8*,.,-6.7
Cc1c(C(N)=O)sc(N)c1C(=O)OC(C)C,-3.7,-0.3,-1.9
CCC1(C)CC(c2nc(-c3ccc(OC)cc3)cs2)CCS1 (configuration not stated),.,.,2.0
COc1ccc(Cl)cc1NC(=O)C(C)N(C)Cc1cccc(Cl)c1Cl (configuration not stated),.,-13.3,1.7

# Screening data (PubChem)
